These results are taken from PubChem BioAssay AID624256 (NMMLSC, 2012).

Values joined by “and” are separate entries in the source; they are usually repeats but may differ in a detail not shown here. Identical values can stand only once. About 3,700 (1%) of roughly 360,000 compounds were called active. Inconclusive results (about 2%) are left out.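 The calls were made as follows: active = normalized GFP-positive differentiation at or above the plate's own cutoff, the solvent-only control mean plus 3 SD; inconclusive = no clear call, values can overlap the other calls; inactive = the rest.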 The full list was thinned out, with actives kept by preference.

A short description of this assay: induction of myeloid progenitor differentiation, primary screen, cell-based, flow cytometry, MLPCN library (AID 624256).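 As to GFP+ MAC1+ double positive: cells exposed to compound for four days before flow analysis.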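 As to normalized GFP-positive differentiation: cells exposed to compound for four days before flow analysis; 0% = DMSO wells and 100% = fulvestrant positive control at 5 µM.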 Particulars: ER-HoxA9 myeloid progenitors, lysozyme-GFP differentiation, at 10 µM; GFP+ MAC1+ double positive: measured here: differentiation confirmed by MAC1 staining, stronger effect = higher value; normalized GFP-positive differentiation: stronger effect = higher value.
Regarding `COc1ccc(-c2nc3cnccn3c2NC2CCCCC2)cc1-c1cccc(Cl)c1`, the GFP+ MAC1+ double positive is 2.8% and 1.8%; the result was inactive.
Consider `CC(C)CNC(=O)C1(C)CCCN1C(=O)CSc1ccccc1` (stereo unspecified), for which the GFP+ MAC1+ double positive came to 1.4% and the result was inactive.
Turning to `CCc1nc2c(OCCOc3ccccc3)cccn2c1N(C)C(=O)c1ccc(OC)cc1`, the GFP+ MAC1+ double positive turned out to be 0.8% and the outcome was inactive.
Consider `CC(C)CNC(=O)COC(=O)/C=C/c1ccccc1[N+](=O)[O-]`, for which the GFP+ MAC1+ double positive is 4.9% and the normalized GFP-positive differentiation is 14.3% (active).
For `CCCCN(CC)CCNC(=O)c1[nH]c(C)c(C(C)=O)c1C`, the GFP+ MAC1+ double positive was found to be 2.2% and the normalized GFP-positive differentiation was 13.8% (active).
As to `COc1ccccc1/C=C/C=N/NC(=O)CN1CCN(Cc2ccccc2)CC1`, the GFP+ MAC1+ double positive turned out to be 0.2% and the compound was classed as inactive.
On the same counts, the results for `Cc1nc2cc(NC(=O)Nc3cccc(F)c3)ccc2n1C` are 0.6% and “inactive”.
Taken in the same sequence, the figures for `CC1(C(=O)NS(=O)(=O)Cc2cccc(Cl)c2)CCN1C(=O)Cc1ccc(Cl)cc1Cl` (stereo unspecified) were 0.5% and “inactive”.
`CSc1ncccc1C(=O)NC1CCCCCC1`: the GFP+ MAC1+ double positive stood at 4.7% and the normalized GFP-positive differentiation was 171% (active).
Turning to `c1ccc2c(c1)nnn2-c1ccncc1`, the GFP+ MAC1+ double positive is 0.8% and the compound was classed as inactive.
Taken in the same sequence, the figures for `CCc1nc2c(OCC(N)=O)cccn2c1N(C)C(=O)c1ccc(OC)cc1` were 1.1% and “inactive”.
Taken in the same sequence, the figures for `COc1cc(C=C(OC(C)=O)c2ccc3c(c2)OCO3)cc(OC)c1OC` were 0.8% and “inactive”.
For `Cc1cc(NC(=O)CSc2nc3c(cc2C#N)CCCCC3)no1`, the GFP+ MAC1+ double positive was 0% and the result was inactive.
As to `CCOC(=O)c1c(-c2ccc(C)cc2)csc1/N=C(\C)C1=C(O)c2ccccc2C1=O`, the GFP+ MAC1+ double positive was 10.3% and the normalized GFP-positive differentiation is 142% (active).
Turning to `N#Cc1c(C(F)(F)F)cc(-c2ccccc2)nc1SCC(=O)N1CCOCC1`, the GFP+ MAC1+ double positive is 1.4% and the call was inactive.
Taken in the same sequence, the figures for `CCN(CC)S(=O)(=O)c1cc(C(=O)Nc2cc(S(=O)(=O)N3CCOCC3)ccc2N2CCCC2)ccc1F` were 0.3% and “inactive”.
Consider `CC1CN(Cc2ccccc2)C(=S)NC1=O` (stereo unspecified), for which the GFP+ MAC1+ double positive stood at 0.4% and the compound was classed as inactive.
For `CC(=O)c1c(C)[nH]c(C(=O)NCCCN2CCCC2)c1C`, the GFP+ MAC1+ double positive worked out at 0.6% and the compound was classed as inactive.
For the compound `O=C(c1ccccc1)N1CCC(CC2CC(c3ccc(Cl)cc3)=NO2)(C(=O)NCC2CCCCC2)CC1` (stereo unspecified), the GFP+ MAC1+ double positive came out at 1.5% and the compound was called inactive.
`CN(CCO)C(=O)c1nc[nH]c1C(=O)N(C)Cc1ccccc1`: the GFP+ MAC1+ double positive was 0.2% and the call was inactive.
For the compound `O[C@@H]1C[C@H](c2ccccc2)N(Cc2cccs2)C[C@H]1n1cc(C2CC2)nn1`, the GFP+ MAC1+ double positive was 0.6% and the compound was classed as inactive.
Taken in the same sequence, the figures for `Cc1ccc2c(Cl)c(C(=O)NCCCn3ccnc3)sc2c1` were 0.5% and “inactive”.
Taken in the same sequence, the figures for `O=C(Nc1cccc(Cc2ccccc2)c1)Nc1ccc2nc([C@@H]3O[C@H](CO)[C@@H](O)[C@H](O)[C@H]3O)[nH]c2c1` were 2.9% and “inactive”.
With `O=C(NNc1c2ccccc2nc2ccccc12)c1cc2ccccc2cc1O`, the GFP+ MAC1+ double positive stood at 2.5% and the normalized GFP-positive differentiation is 28.5% (active).
As for `CN(C)C1CN(Cc2cn(Cc3ccccc3)nn2)S(=O)(=O)C1` (stereo unspecified), the GFP+ MAC1+ double positive came out at 1.6% and the result was inactive.
For the compound `CCC(=O)c1ccc(OCC(=O)OCC(=O)NC2CCCCCC2)cc1`, the GFP+ MAC1+ double positive worked out at 1.4% and the compound was classed as inactive.
Taken in the same sequence, the figures for `O=C(/C=C/c1ccccc1[N+](=O)[O-])OCC(=O)N1CCCC1` were 0.4% and “inactive”.
On to `COc1cc(N2CCCC2)c(OC)cc1/C=C(/C#N)c1cccc(Br)c1`, for which the GFP+ MAC1+ double positive came to 15% and the normalized GFP-positive differentiation was 258% (active).
For `CC(C)C[C@@H]1Cc2[nH][nH]c(=O)c2[C@H](CCc2ccccc2)O1`, the GFP+ MAC1+ double positive was found to be 0.9% and the outcome was inactive.
Taken in the same sequence, the figures for `CCc1nc2ccc(C(=O)NCc3ccc(OC)cc3)cn2c1N(CC)Cc1cccc(Br)c1` were 1.1% and “inactive”.
`O=C(Nc1cccc(-n2cnnn2)c1)c1cccnc1`: the GFP+ MAC1+ double positive was 2% and the result was inactive.
In the case of `CCN(CC)S(=O)(=O)c1ccc(N2CCCC2)c(NC(=O)c2ccc([N+](=O)[O-])o2)c1`, the GFP+ MAC1+ double positive worked out at 5.1% and the normalized GFP-positive differentiation was 56% (active).
With `CCc1ccc(CN(C)C(=O)CCc2nnc(-c3ccc(-c4ccccc4)cc3)o2)nc1`, the GFP+ MAC1+ double positive worked out at 0.1% and the compound was classed as inactive.
On to `Cc1cc(NC(=O)CCN2CCN(Cc3ccccc3)CC2)ccc1Br`, for which the GFP+ MAC1+ double positive worked out at 0.5% and the outcome was inactive.
As to `Cc1ccc2c(c1)c1ncn(Cc3ccc(F)cc3)c(=O)c1n2C`, the GFP+ MAC1+ double positive stood at 2.8% and the normalized GFP-positive differentiation was 18% (active).
In the case of `CC(=O)Nc1cc(-c2ccccc2N(C)C)cn2c(-c3ccc(F)c(Cl)c3)cnc12`, the GFP+ MAC1+ double positive amounted to 1% and the compound was called inactive.
On the same counts, the results for `CCC(C(=O)NC(C)(C)C)n1c(-c2ccccc2)nc2ccccc21` (stereo unspecified) are 2% and “inactive”.
Taken in the same sequence, the figures for `CC(C)(C)SCCNC(=O)c1cccc([N+](=O)[O-])c1` were 1.8% and “inactive”.
On the same counts, the results for `O=S1(=O)CC(N2CCN(Cc3ccccc3F)CC2)CN1Cc1cn(Cc2cccc(C(F)(F)F)c2)nn1` (stereo unspecified) are 1% and “inactive”.
`O=C(O)c1ccc(NN=CC2=C(N3CCOCC3)/C(=C/c3ccccc3)CC2)cc1`: the GFP+ MAC1+ double positive came out at 0.1% and the outcome was inactive.
Taken in the same sequence, the figures for `COc1cccc(CNC(=O)[C@@H]2CCCN2C(=O)[C@@H]2CCCN2C(=O)c2ccccc2)c1` were 0.5% and “inactive”.
Take `CCCS(=O)(=O)NC(=O)C1(C)CCCN(C(=O)c2cc(C)on2)C1` (stereo unspecified): the GFP+ MAC1+ double positive was determined as 0.6% and the result was inactive.
Taken in the same sequence, the figures for `CCC(C(=O)OC)n1cnc2scc(-c3ccc(C)cc3)c2c1=O` (stereo unspecified) were 0.9% and “inactive”.
